PubChem BioAssay (NCI)
The panel holds about 83,000 compounds, 20% with a hit somewhere; the sample as a whole holds those more often.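 Values shown are percent growth following 48 h exposure of cells in 96-well plates to a single concentration of compound; below 10 was considered active.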 Active and inactive are the calls of the source.

Columns and labels:
Experiment in all cases: NCI-60 one-dose screen, 48 h (100 = growth as untreated, 0 = no growth, -100 = all killed)
Conditions in all cases: 10 µM unless noted
SR leukemia = system: SR leukemia
RPMI-8226 leukemia = system: RPMI-8226 leukemia
OVCAR-8 ovarian = system: OVCAR-8 ovarian
OVCAR-5 ovarian = system: OVCAR-5 ovarian
OVCAR-4 ovarian = system: OVCAR-4 ovarian
SK-OV-3 ovarian = system: SK-OV-3 ovarian
IGROV1 ovarian = system: IGROV1 ovarian
OVCAR-3 ovarian = system: OVCAR-3 ovarian
HS 578T breast = system: HS 578T breast
NCI/ADR-RES ovarian = system: NCI/ADR-RES ovarian

Measured: growth

CCC(=O)c1cc(C(=O)OC)c2ccc3c4ccccc4ccc3n12
inactive: SR leukemia 68.3% | RPMI-8226 leukemia 84.9% | OVCAR-8 ovarian 71.5% | OVCAR-5 ovarian 73.8% | SK-OV-3 ovarian 122% | IGROV1 ovarian 70.2% | OVCAR-3 ovarian 67.5% | HS 578T breast 63.3% | NCI/ADR-RES ovarian 76.6%
active: OVCAR-4 ovarian 1.22%

CC(=O)Nc1ccc(S(=O)(=O)Nc2ccc(-c3ccc4c(c3)NC(=O)/C4=C\c3ccc[nH]3)cc2)cc1
inactive: SR leukemia 34.7% | RPMI-8226 leukemia 78.3% | OVCAR-8 ovarian 98% | OVCAR-5 ovarian 79.5% | OVCAR-4 ovarian 67.8% | SK-OV-3 ovarian 104% | IGROV1 ovarian 81.2% | OVCAR-3 ovarian 141% | HS 578T breast 98.6% | NCI/ADR-RES ovarian 107%

COc1ccccc1Nc1nnc(-c2c[nH]c3ccccc23)o1
active: SR leukemia 1.74% | RPMI-8226 leukemia -12.4% | HS 578T breast 9.82% | NCI/ADR-RES ovarian -35.9%
inactive: OVCAR-8 ovarian 11.8% | OVCAR-5 ovarian 32.1% | OVCAR-4 ovarian 64.3% | SK-OV-3 ovarian 15.4% | IGROV1 ovarian 16.8% | OVCAR-3 ovarian 12.9%

COC(=O)c1cc(C(=O)C(Br)Br)n2c1ccc1c3ccccc3ccc12
inactive: SR leukemia 13.6% | RPMI-8226 leukemia 54.6% | OVCAR-8 ovarian 38.6% | OVCAR-5 ovarian 64.4% | OVCAR-4 ovarian 48.8% | SK-OV-3 ovarian 75.4% | IGROV1 ovarian 32.1% | OVCAR-3 ovarian 77% | HS 578T breast 44.3% | NCI/ADR-RES ovarian 70.3%

C/C(=N/O)c1ccc(NC(=O)CSc2nnc(-c3ccc(-c4nc5ccc(Cl)cc5[nH]4)cc3)o2)cc1
active: OVCAR-8 ovarian -31.7% | OVCAR-3 ovarian -5.29% | HS 578T breast -13.3%
inactive: SR leukemia 12.3% | RPMI-8226 leukemia 18.2% | OVCAR-5 ovarian 55.3% | OVCAR-4 ovarian 14.5% | SK-OV-3 ovarian 39.6% | IGROV1 ovarian 34.5% | NCI/ADR-RES ovarian 88.9%

O=C(CSc1nnc(-c2ccc(-c3nc4ccccc4[nH]3)cc2)o1)Nc1ccc(Br)cc1
active: SR leukemia 5.23% | RPMI-8226 leukemia 7.82% | OVCAR-8 ovarian 4.46%
inactive: OVCAR-5 ovarian 44.7% | OVCAR-4 ovarian 54.3% | SK-OV-3 ovarian 79% | IGROV1 ovarian 35.8% | OVCAR-3 ovarian 34.2% | HS 578T breast 57.2% | NCI/ADR-RES ovarian 21.5%

COc1ccc2c(c1)C(Sc1ccc(Br)cc1)c1c(nc(N)c(C#N)c1N)O2 (stereo not given)
inactive: SR leukemia 46.5% | RPMI-8226 leukemia 87.1% | OVCAR-8 ovarian 87% | OVCAR-5 ovarian 113% | OVCAR-4 ovarian 92.4% | SK-OV-3 ovarian 98.1% | IGROV1 ovarian 59.1% | OVCAR-3 ovarian 114% | HS 578T breast 88.8% | NCI/ADR-RES ovarian 86.5%

Clc1ccc(-c2nc3c4c(-c5ccccc5)c(-c5ccccc5)n(Cc5ccccc5)c4ncn3n2)cc1
inactive: OVCAR-8 ovarian 11.6% | OVCAR-5 ovarian 16.6% | OVCAR-4 ovarian 16.4% | IGROV1 ovarian 16.1% | OVCAR-3 ovarian 14.7% | NCI/ADR-RES ovarian 70.9%
active: SR leukemia 5.49% | RPMI-8226 leukemia -34.7% | SK-OV-3 ovarian -10.2% | HS 578T breast -8.15%

N/C(=N\c1nc2ccccc2s1)NC(=O)Nc1ccccc1[N+](=O)[O-]
inactive: SR leukemia 13.6% | OVCAR-5 ovarian 10.9% | OVCAR-4 ovarian 34.9% | IGROV1 ovarian 20.2% | HS 578T breast 41.5%
active: RPMI-8226 leukemia 2.19% | OVCAR-8 ovarian -18.8% | SK-OV-3 ovarian 2.97% | OVCAR-3 ovarian -7.53% | NCI/ADR-RES ovarian -11.3%

O=C1CC(c2ccc(I)cc2)OC2C=Cc3ccccc3C12 (stereo not given)
inactive: SR leukemia 88.9% | RPMI-8226 leukemia 87.2% | OVCAR-8 ovarian 104% | OVCAR-5 ovarian 115% | OVCAR-4 ovarian 96.7% | SK-OV-3 ovarian 96.7% | IGROV1 ovarian 119% | OVCAR-3 ovarian 125% | HS 578T breast 104% | NCI/ADR-RES ovarian 104%

FC(F)(F)c1cc2c(Cl)ncnc2n1CCC1CCOCC1
inactive: RPMI-8226 leukemia 72.2% | OVCAR-8 ovarian 18.1% | OVCAR-5 ovarian 102% | SK-OV-3 ovarian 50.6% | NCI/ADR-RES ovarian 69%
active: SR leukemia -64.3% | OVCAR-4 ovarian -16.5% | IGROV1 ovarian -90.6% | OVCAR-3 ovarian -75.4% | HS 578T breast -42.5%

CCCn1c(NC(=O)c2cccc(C(N)=O)c2)nc2cc(CN3CCCCC3)ccc21
inactive: SR leukemia 41.5% | RPMI-8226 leukemia 80.7% | OVCAR-8 ovarian 117% | OVCAR-5 ovarian 99% | OVCAR-4 ovarian 90.2% | SK-OV-3 ovarian 83.4% | IGROV1 ovarian 88.5% | OVCAR-3 ovarian 101% | HS 578T breast 119% | NCI/ADR-RES ovarian 114%
